This experiment deals with Trypanosoma brucei. The experiment can be described thus: Trypanosoma brucei 72 hour study. The experiment is classed as functional, organism-based. On the set-up: scale not given: in the data most compounds retested in dose-response had high values.

Data on 47 molecules can be found in ChEMBL document CHEMBL3988442, “University of Dundee, Small-Polar-MMV Screening Library” (2021).

The campaign covered roughly 66,000 compounds. About 960 (1.5%) showed an effect of 50% or more. Many of the other results were omitted from the sample, so strong results are more common in it than they were.

On to `COc1ccc2c(c1)CN(c1nc(C)cc(C)n1)CC2`, for which, under “30.3 µM, […]”, the “Percent Effect” value is 100.3%.
Consider `Cc1ccc(C(=O)N2C[C@H]3CCC[C@@]3(COc3ccccn3)C2)nc1.O=C(O)C(F)(F)F.O=C(O)C(F)(F)F`, for which, for the setting “30 µM, 30.03 µM”, the “Percent Effect” value was 43.42%.
`O=C(O)C(F)(F)F.O=C(O)C(F)(F)F.c1coc(CN2C[C@@H]3CN(Cc4ccoc4)CCO[C@@H]3C2)c1`: for the setting “30.3 µM, […]”, the “Percent Effect” value is given as -14.62%.
On to `Cc1noc([C@@H]2CC[C@@H]3[C@@H](CCN3c3nnc(C)s3)O2)n1.O=C(O)C(F)(F)F`, for which the “Percent Effect” value (30.3 µM, […]) came out at -92.4%.
Turning to `COCCNc1ccc(CC2CCCNC2)cn1.Cl` (configuration not stated), the “Percent Effect” value (30.3 µM, […]) is on record as 0.7781%.
`O=C(CCn1cccc1)N1CCc2[nH]nc(COc3ccccc3)c2C1`: for the setting “30 µM, 30.03 µM”, the “Percent Effect” value is recorded as -16.91%.
The same measure, in the same setting: the value for `Cc1nc(N)nc(C)c1CC(=O)NCc1ccc2nonc2c1` was -40.59%.
On to `CCOc1ccc([C@@H]2N[C@H](c3nccs3)Cc3ccsc32)cc1OC`, for which the “Percent Effect” value (30.3 µM, […]) is recorded as 10.72%.
As to `Cc1cccc(CN2CCc3cc(C(=O)O)c(N(C)C)nc3CC2)n1.O=C(O)C(F)(F)F.O=C(O)C(F)(F)F`, the “Percent Effect” value (30.3 µM, […]) is -4.937%.
Same read-out and setting: to `CN(C)CCN1C2(CCN(Cc3nccs3)C2)c2ccccc2S1(=O)=O.O=C(O)C(F)(F)F.O=C(O)C(F)(F)F` (configuration not stated) belongs -461.1%.
With `CN(C)[C@@H]1CN(C(=O)CCc2ccccc2)[C@@H]2CCCO[C@H]12.O=C(O)C(F)(F)F`, the “Percent Effect” value (30.3 µM, […]) is -48.96%.
Same read-out and setting: the value for `CSc1nccc(N2CCC3(CCCN(Cc4ccc(F)cc4)C3)C2)n1` (configuration not stated) was 100.4%; that for `Cc1cncc(NC(=O)c2ccc(CN3CC[C@H](O)C3)cc2)c1` was -21.22%; that for `Cc1cccc(CN(Cc2cccnc2)C2CC(C)(C)NC(C)(C)C2)n1.O=C(O)CC(O)(CC(=O)O)C(=O)O` was -21.3%.
On the same count and under the same terms, the value for `CN1CC(=O)N(c2cccnc2)CC12CCN(C(=O)c1cccn1C)C2.O=C(O)C(F)(F)F.O=C(O)C(F)(F)F` (configuration not stated) was -4.553%.
Regarding `CCn1cc(Cl)c(C(=O)NCCOC)n1`, the “Percent Effect” value (30.3 µM, […]) is on record as -26.01%.
With `CN(C)C[C@@H]1C[C@@H]2CN(C(=O)c3ccoc3)CC[C@@H]2N1CC1CC1.O=C(O)C(F)(F)F`, for the setting “30.3 µM, […]”, the “Percent Effect” value is recorded as -22.29%.
With `Cc1cc(NC(=O)c2ccc(CN3CC[C@H](O)C3)cc2)ccc1F`, the “Percent Effect” value (30.3 µM, […]) was 41.32%.
Still for that read-out and setting: the value for `Fc1cccc(N2CCCC3(CN(Cc4cccnc4)CCO3)C2)c1.O=C(O)C(F)(F)F.O=C(O)C(F)(F)F.O=C(O)C(F)(F)F` (configuration not stated) was 86.99%; that for `COCC(=O)NCc1cnc(C)nc1-c1cn(C)c2ccc(OC)cc12` was -5.457%; that for `CC(=O)N1CCN(Cc2ccc(F)cc2)CC2(CC(=O)N(C)C2)C1.O=C(O)C(F)(F)F` (configuration not stated) was -72.99%.
On the same count and under the same terms, the value for `CN1CCN(c2cc(NC(=O)Cn3ccc4ccccc43)ncn2)CC1` was 101.2%; that for `Cc1nc(O)cc(C2CCN(Cc3ccc(F)c(F)c3)C2)n1.O=C(O)CC(O)(CC(=O)O)C(=O)O` (configuration not stated) was 13.84%.
Turning to `O=C(NCCC1COc2ccccc2O1)c1ccc(N2CC(O)C2)nc1` (configuration not stated), the “Percent Effect” value (30 µM, 30.03 µM) is 57.01%.
Still for that read-out and setting: the value for `Cc1ccc(-c2nnc(CN3CC(n4cc(C)cn4)C3)o2)cc1` was -4.601%; that for `CC(C)CCNc1nc(C(=O)NC2CC2)cs1` was -29.09%.
On the same count and under the same terms, the value for `CN(C)C(=O)COC[C@@H]1CC[C@H]2[C@H](CCN2c2ncccn2)O1.O=C(O)C(F)(F)F` was -8.509%.
`Cc1ccc(CNCc2cccc3cccnc23)c(OC2CCOC2)c1` (configuration not stated): the “Percent Effect” value (30 µM, 30.03 µM) worked out at 98.1%.
`Cc1ccccc1-c1cc(NC(=O)NC2CCC(O)CC2)n(CCO)n1` (configuration not stated): the “Percent Effect” value (30.3 µM, […]) is given as -152.8%.
As to `Nc1ncc2c(n1)CN(C1CCCC1)C2=O`, the “Percent Effect” value (30 µM, 30.03 µM) is listed as 49.38%.
For the molecule `CN(Cc1ccccc1)C1COC2(CCN(Cc3nccs3)CC2)C1.O=C(O)C(F)(F)F` (configuration not stated), the “Percent Effect” value (30 µM, 30.03 µM) is on record as 56.78%.
On to `COc1ccc(C)cc1CN(Cc1nc(C)c(C)o1)C1CCN(C)C1` (configuration not stated), for which the “Percent Effect” value (30 µM, 30.03 µM) is given as 82.74%.
Take `CCN1CCN(c2ccccc2NC(=O)NCc2ccon2)CC1`: the “Percent Effect” value (30.3 µM, […]) was -63.99%.
On the same count and under the same terms, the value for `CN(C)C(=O)COCC1CN(S(C)(=O)=O)Cc2ncn(C)c21.O=C(O)C(F)(F)F` (configuration not stated) was -29.75%.
Still for that read-out and setting: to `Cc1ccc(CN2CCOC3(CCCN(c4cccc(F)c4)C3)C2)o1.O=C(O)C(F)(F)F.O=C(O)C(F)(F)F` (configuration not stated) belongs 98.9%.
Consider `CCNC(=O)CCc1c(C)nc2cc(O)nn2c1C`, for which the “Percent Effect” value (30 µM, 30.03 µM) was found to be 30.72%.
As to `CCN1CCCc2cc(-c3cncn3C(C)CN3CCOCC3)ccc21.Cl` (configuration not stated), the “Percent Effect” value (30.3 µM, […]) is given as -9.571%.
For the molecule `Cc1noc(C)c1CN1CCN(Cc2ccncc2)c2ncccc2C1.O=C(O)C(F)(F)F.O=C(O)C(F)(F)F.O=C(O)C(F)(F)F`, where the note is “30 µM, 30.03 µM”, the “Percent Effect” value is recorded as 43.91%.
The same measure, in the same setting: the value for `O=C(Nc1ccncc1)NC1CCN(c2ccccc2OC(F)F)C1` (configuration not stated) was 57.33%; that for `CN(C)S(=O)(=O)c1ccc(-c2nc(C#N)c(NC3CCCCC3)o2)o1` was -26.33%.
Consider `CCn1cc2c(n1)CN(Cc1ccncc1)CC2COCC1CC1.O=C(O)C(F)(F)F.O=C(O)C(F)(F)F` (configuration not stated), for which the “Percent Effect” value (30 µM, 30.03 µM) was found to be 16.48%.
For `O=C(O)C(F)(F)F.O=C(c1ccsc1)N1CCC2(CCN(Cc3ccccn3)C2=O)C1` (configuration not stated), under “30 µM, 30.03 µM”, the “Percent Effect” value is on record as -3.251%.
As to `Cc1cc(C)cc(OCC(O)CN2CCN(c3nccs3)CC2)c1` (configuration not stated), the “Percent Effect” value (30 µM, 30.03 µM) amounted to -27.85%.
The same measure, in the same setting: the value for `Fc1ccc(N2CCCN(c3ccc(Cn4ccnc4)cn3)CC2)cc1` was -16.3%.
Regarding `CCc1ccc(CN2C[C@@H]3COC[C@H](NS(C)(=O)=O)[C@@H]3C2)o1.O=C(O)C(F)(F)F`, the “Percent Effect” value (30.3 µM, […]) is given as -9.462%.
For `CCN(C)c1ncnc2c1CCN(C(=O)Cc1ccccn1)CC2.O=C(O)C(F)(F)F`, the “Percent Effect” value (30 µM, 30.03 µM) is listed as -43.42%.
On to `Cc1c(C)n(Cc2ccccn2)c2nc3c(c(N)c12)CCCC3`, for which the “Percent Effect” value (30 µM, 30.03 µM) is listed as 14.96%.
